The structures appear in SMILES notation.

The subject of this assay is PDPK1.

For `CNc1nc(-c2ccc3c(N)n[nH]c3c2)cc(N2C[C@@H](C(=O)NC3CCCCC3)CC[C@H]2C)n1` [GSK2334470], the Kinases covered result was “PDPK1”.

Source of the values: publication PMC7826789 (International Journal of Molecular Sciences, 2021).
